Several values for one entry are separate records, joined by “and”; a condition that tells them apart may be missing. Identical values can stand only once. A number with no mark means an inactive call. Inconclusive results are not listed. Activity calls are given as the source filed them. Unless noted, calls follow the shape of the dose curve; as a rule, active = well fitted inhibition curve with a large enough effect; inconclusive = small, poorly fitted or top-dose-only effect; inactive = flat fitted curve, though single readings scatter. Non-standard residues stand in square brackets, D forms with d. Residues, ends and D or L forms follow the SMILES beside them. Orn = NCCC[C@H](N)C(=O)O

The results in this text go back to PubChem BioAssay (NCATS).

Test [1] concerns astro (control astrocytes). Kind of test: Drug repurposing screens with cells derived from glioblastoma tumor samples (AID 1345199). Also: nearly all actives have a fitted effect of over 40% in size. Also: potency is read from the fitted curve at half-maximal effect. As to activity, negative = cell killing: % is scaled to controls: 0 for no effect and ±100 for the full control effect. To be noted: viability, ATP luminescence, 48 h; series mostly up to 45.9 µM. A digest of the protocol: (§1)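 Four patient lines of CD133+ GBM neurospheres were screened at several concentrations; hits were retested in those lines plus three slower-growing GBM lines, using 48-hour treatment and ATP-based viability.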

Experiment in test [2]: as above
The note with it: GBM patient neurospheres viability, ATP luminescence, 48 h. The method in brief:
as §1

The target in test [3] is Nuclear receptor subfamily 1 group I member 2 (Rattus norvegicus) (UniProt Q9R1A7). Kind of test: qHTS assay for small molecule activators of the rat pregnane X receptor (rPXR) signaling pathway (AID 651751; call rule not given here; also: 0% is about no effect). To be noted: rPXR reporter cells, luciferase (One-Glo), 24 h. Background: In qHTS, concentration-response curves come from the screen itself.
Sequence of Nuclear receptor subfamily 1 group I member 2 (Rattus norvegicus) (Q9R1A7 whole entry, looked up): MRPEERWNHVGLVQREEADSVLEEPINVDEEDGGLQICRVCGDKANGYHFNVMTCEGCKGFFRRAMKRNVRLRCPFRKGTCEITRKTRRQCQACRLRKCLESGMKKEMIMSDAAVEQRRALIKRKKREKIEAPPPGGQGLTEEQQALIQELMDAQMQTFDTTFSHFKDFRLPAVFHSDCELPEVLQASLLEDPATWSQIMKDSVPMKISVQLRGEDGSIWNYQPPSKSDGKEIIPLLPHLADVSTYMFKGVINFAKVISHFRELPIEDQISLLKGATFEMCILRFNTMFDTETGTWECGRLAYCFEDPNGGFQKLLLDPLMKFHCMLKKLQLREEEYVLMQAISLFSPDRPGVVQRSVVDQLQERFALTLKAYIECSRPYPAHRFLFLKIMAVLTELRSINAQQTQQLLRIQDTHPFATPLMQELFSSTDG
The nature of test [4]: qHTS assay for small molecule activators of the human pregnane X receptor (PXR) signaling pathway (AID 720659; call rule not given here; also: 0% is about no effect).
Where [5] appears, read: at 45.9 µM (top of the series), tumour line D.
Setting [6] is: at 46.1 µM (top of the series), tumour line C.

On to `Clc1cc(Cl)c(OCC#CI)cc1Cl`, for which the Potency result in test [1] is “inactive”.

`COc1cc([C@@H]2c3cc4c(cc3[C@@H](O[C@@H]3O[C@@H]5CO[C@@H](C)O[C@H]5[C@H](O)[C@H]3O)[C@H]3COC(=O)[C@H]23)OCO4)cc(OC)c1O`: the activity, negative = cell killing is -20.4% in test [2] (setting [5]) and -16.4% in test [2] (setting [6]). The Potency result in test [1] was “inactive”.

Turning to `CCCCCCCC/C=C\CCCCCCCC(=O)O`, the activity, negative = cell killing in test [2] (at 45.9 µM (top of the series), tumour line B) was 3.38%; in test [2] (setting [5]), -14.1%; in test [2] (setting [6]), 14.2%. Further, the Potency result in test [1] was “inactive”. Besides, the max response in test [3] is 0.673% and 2.82%. The call in test [4] was inactive.

As to `O=C(Nc1ccc(Br)cc1)c1cc(Br)c(Br)s1`, the Potency in test [1] was 11.2 µM (active).

Take `CC(C)C[C@@H]1NC(=O)[C@H](CCCN)NC(=O)[C@H](C(C)C)NC(=O)[C@@H]2CCCN2C(=O)[C@@H](Cc2ccccc2)NC(=O)[C@H](CC(C)C)NC(=O)[C@H](CCCN)NC(=O)[C@H](C(C)C)NC(=O)[C@@H]2CCCN2C(=O)[C@@H](Cc2ccccc2)NC1=O` (cyclo(V[Orn]L[dF]PV[Orn]L[dF]P)): the Potency in test [1] was 3.98 µM (active).

On to `Cc1cc(CC(C)CC(C)(C)C)n(O)c(=O)c1` (stereo not drawn) (tested in a mixture with another compound), for which, in test [1], the Potency is 20 µM (active).

For the molecule `CCOc1ccc2c(c1)C(C)=CC(C)(C)N2`, in test [2] (setting [6]), the activity, negative = cell killing was -10%. For the same molecule, the Potency in test [2] (tumour line A) was 39.8 µM (active). The Potency entry in test [1] was “inactive”.

With `CC(C(=O)O)c1ccc(N2Cc3ccccc3C2=O)cc1` (stereo not drawn), in test [1], the Potency was 10 µM (active).

On to `O=C1C(=O)c2ncccc2-c2cccnc21`, for which the Potency in test [1] is 0.562 µM (active).
